Source: PubChem BioAssay
mHTT CaM bind: mHTT-calmodulin interaction abrogation; AlphaScreen His-mHTT/GST-CaM binding, luminescence; 190,000 tested, 3.6% active; inhibition, % at 15 µM; P42858; AID 1671202;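 also: 0% = both proteins with DMSO and 100% = one protein alone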
Pf apPOL block: Pf-apPOL DNA polymerase inhibition. Recombinant Pf-apPOL, molecular beacon fluorescence, 1.5 h. inhibition, % at 10 µM. 210,000 tested, 0.25% active. AID 1794808
An asterisk follows results filed as active; i = inactive; x = not tested or not shown; ! = not confirmed by another sample. The entries come from a sample that favours hits as a whole. Rule as the data show it: active = inhibition above about 50%; inactive = the rest.

SMILES	mHTT CaM bind	Pf apPOL block
CC(=O)COc1ccc2c(c1)OC(=CC1=Cc3ccccc3OC1)C2=O	-2	-2
COc1ccc(OC)c(/C=C2\C=C(c3cc(OC)ccc3OC)OC2=O)c1	12	-8
OC(C#CC(O)(c1ccccc1)c1ccccc1)c1cccnc1 (centres undefined)	-6	-15
O=C(Nc1ccccc1)C1C(c2ccccc2)C1(Cl)Cl (centres undefined)	-33	-8
CCOc1ccc(CN2CCc3nc(N4CCCC4)ncc3C2)cc1OCC	0	3
C=CCc1cccc(C=NNC(N)=S)c1O	94*	56*
COc1ccc(-n2nc(Nc3ccccc3OC)c3c2CCCC3=O)cc1	4	-7
CN1OCC(S(=O)(=O)NC2CCCCC2)C1c1ccc(F)cc1 (centres undefined)	-7	-6
COc1ccc(C2=NOC(C(=O)Nc3ccc4c(c3)OCO4)C2)cc1OC (centres undefined)	55*	-1
CCCc1ccc(Oc2cn[nH]c2-c2ccc(O)c(C)c2O)cc1	90*	-7
O=C1N(Cc2ccccc2)c2ccccc2C12Oc1ccccc1C1CC(c3ccco3)=NN12 (centres undefined)	32	4
CCN(C(=O)Cc1ccccc1)C1CCCCC1	-4	-6
C#CCOCC1CCCN(C(=O)COc2ccc(Cl)cc2Cl)C1 (centres undefined)	-4	-10
c1ccc(-c2csc(NCc3ccco3)n2)cc1	24	-9
Cc1ccc(C)c(NC(=O)C2CC(=O)N(CCc3c[nH]c4ccc(F)cc34)C2)c1 (centres undefined)	22	0
O=C(c1cccc(F)c1)c1coc2ccc(Cl)cc2c1=O	26	-11
O=C(CN1CCN(c2nc3cc(Cl)ccc3s2)CC1)c1ccc(F)cc1	x	-6
COc1ccc(NC(=O)N2CCn3cccc3C2Cc2ccccc2)cc1OC (centres undefined)	59*	2
Cc1cccc(NC(=O)N2CC(C)Oc3ccc(C)cc32)c1 (centres undefined)	-4	-8
Fc1cc(F)cc(CN2CCc3nc(Nc4ccc5c(c4)OCO5)ncc3C2)c1	73*	-1
COc1cccc(C2CC(=O)Nc3cc(C)c(C)cc32)c1OC (centres undefined)	100*	-17
O=c1nc(/C=C/c2ccc(-c3ccccc3[N+](=O)[O-])o2)cc(C(F)(F)F)[nH]1	90*	1
CC(=O)NC(c1ccc(C(C)C)cc1)c1ccc2cccnc2c1O (centres undefined)	100*	-34
COc1ccc(C2C(C(=O)O)c3cc(OC)c(OC)cc3C(=O)N2C)cc1Br (centres undefined)	3	-5
CN(C)c1cccc(C(=O)NCC2CCN(S(C)(=O)=O)CC2)c1	-7	2
SMILES	mHTT CaM bind	Pf apPOL block
Cn1c(N2CCC(C(=O)NCc3ccccn3)CC2)cc(=O)n(C)c1=O	70*	1
COc1cc2[nH]c(=O)n(Cc3ccc(C(=O)NCc4cccnc4)cc3)c(=O)c2cc1OC	3	-1
COc1cc(C2C(C#N)=C(N)Oc3n[nH]c(-c4ccc(Cl)s4)c32)ccc1O (centres undefined)	60*	-2
CCOC(=O)c1cc(-c2ccccc2)sc1NC(=S)OCC	x	3
Cc1cc(C(=O)Nc2cccc(-c3cn4c(n3)SCC4)c2)c(C)o1	-8	0
CC1=NN(c2ccc(F)cc2)C(=O)/C1=C/c1ccc(O)cc1	34	2
COc1ccc(Nc2nc(N)nc(CN3CCN(c4ccccc4)CC3)n2)cc1	54*	-4
O=C1CC(c2ccco2)Sc2ccccc2N1Cc1cccc(F)c1 (centres undefined)	4	2
CC(C)(C)C(=O)N1CCCC1c1nc2cc(-c3ccccc3)ccc2o1 (centres undefined)	15	1
O=C(Cn1nc2c(c1NC(=O)c1c[nH]c3ccccc13)CSC2)NCCc1ccccc1	93*	0
CC(O)Cc1n[nH]c(=S)n1C (centres undefined)	-4	x
CCSc1ccsc1C1C(C#N)=C(N)N(c2cccc([N+](=O)[O-])c2)C2=C1C(=O)CCC2 (centres undefined)	27	-3
Cc1ccc(CN2CCc3nc(N4CCN(c5ccccc5)CC4)ncc3C2)cc1	28	3
CCOC(=O)c1cc(-c2ccnn2S(=O)(=O)c2cccc(C(F)(F)F)c2)on1	x	82*
Cc1ccc(N(Cc2ccc(C(=O)NC3CC4CCC3C4)cc2)S(C)(=O)=O)cc1C (centres undefined)	-4	-4
COc1ccccc1Nc1nc(-c2c(C)nc3ccccn23)cs1	62*	-3
N#CC1=C(N)N(c2ccc(Br)cn2)C2=C(C(=O)CCC2)C1c1ccc2c(c1)OCO2 (centres undefined)	12	-2
O=C(Cc1csc(NC(=O)c2ccc(=O)[nH]c2)n1)NCCc1c[nH]c2ccccc12	10	-14
CCCCC(C(=O)NN=Cc1ccc(C(C)C)cc1)C(=O)NN=Cc1ccc(C(C)C)cc1 (centres undefined)	x	1
Cc1nn(Cc2ccc(C(=O)NCc3cccnc3)o2)c(C)c1Cl	0	-2
CC(CCc1ccccc1)NC(=O)c1csc(-c2ccncc2)n1 (centres undefined)	79*	-1
COc1ccc(CNc2ccc3c(c2)CCC3)cc1Br	77*	4
Cc1ccc(C2CC(=O)C3=C(C2)Nc2ccccc2NC3c2cc3c(cc2Cl)OCO3)cc1 (centres undefined)	19	-2
CCOc1ccccc1CN1CCc2nc(Nc3ccc(OC)cc3OC)ncc2C1	55*	-6
Cc1cc(C)cc(C(=O)N2CCC(COc3ccc(C(=O)N4CCOCC4)cc3)CC2)c1	16	0
SMILES	mHTT CaM bind	Pf apPOL block
O=S(=O)(c1ccc(Cl)c(Cl)c1Cl)n1nnc2ccccc21	-8	-4
O=c1/c(=C/c2ccco2)sc2n1CN(c1cccc(C(F)(F)F)c1)CN=2	4	1
O=C(Nc1ncccc1Cl)c1cccc(F)c1	2	-96
O=C(CCc1ccccc1)N1CCC2(CC1)Nc1cccnc1NC2=NC1CCCC1	23	-3
CC(C)C(=O)N1CCc2nc3cc(-c4ccccc4Cl)[nH]n3c(=O)c2C1	58*	13
Cc1ccc(C2C(C#N)=C(N)OC3=C2C(=O)CCC3)o1 (centres undefined)	1	-1
COc1cccc(NC(=O)Cn2c(-c3ccccc3F)nc3ccccc3c2=O)c1	4	-1
CCCCC(=O)NC(c1ccccc1OC)c1cc([N+](=O)[O-])c2cccnc2c1O (centres undefined)	100*!	-71
